In PubChem BioAssay (Tox21):
Results filed as inconclusive are left out. Activity calls are given as the source filed them. The call rests on the fitted dose curve.

These compounds were tested against Peroxisome proliferator-activated receptor delta (Homo sapiens) (UniProt Q03181) (assay: qHTS assay to identify small molecule agonists of the peroxisome proliferator-activated receptor delta (PPARd) signaling pathway (AID 743212)). Conditions: HEK293H PPARd-UAS-bla, beta-lactamase FRET ratio, 17 h; series mostly up to 62.6 µM.
From the text: U.S. Tox21 Program National Center for Advancing Translational Sciences [NCATS] NIH Chemical Genomics Center [NCGC] U.S. Environmental Protection Agency [EPA] National Institutes of Environmental Health Sciences [NIEHS] National Toxicology Program [NTP] U.S. Food and Drug Administration [FDA] Tox21 Assay Overview: The peroxisome proliferator-activated receptors (PPARs) are lipid-activated transcription factors of the nuclear receptor superfamily with three distinct subtypes namely PPAR alpha, PPAR delta (PPARd) and PPAR gamma. All these subtypes heterodimerizes with Retinoid X receptor (RXR) and have different physiological functions. […] To identify the compounds that activate PPAR-delta signaling, GeneBLAzer PPAR delta UAS-bla HEK293H cell line (Invitrogen, Carlsbad, CA, USA) containing a beta-lactamase reporter gene under the control of an Upstream Activator Sequence (UAS) was used to screen the Tox21 compound library.
Tox21 Assay Protocol Summary: PPARd-bla cells were dispensed at 3000 cells/6uL/well in 1536-well black wall/clear bottom plates using a Multidrop Combi (Thermo Fisher Scientific, Waltham, MA) dispenser. After the assay plates were incubated at 37 C and 5% CO2 for 5 h, 23 nL of compounds dissolved in DMSO, positive controls or DMSO only was transferred to the assay plate by a Pintool station (Kalypsys, San Diego, CA). The assay plates were incubated at 37C for 17 h. After 1 uL of LiveBLAzerTM B/G FRET substrate was added using a Bioraptr Flying Reagent Dispenser (FRD) workstation (Beckman Coulter, Indianapolis, IN, USA), the plates were incubated at room temperature for 2 h, and fluorescence intensity was measured by an Envision plate reader (PerkinElmer, Shelton, CT).
On the % scale 0 is the no-effect control and ±100 the full control effect.

Peroxisome proliferator-activated receptor delta (Homo sapiens), sequence (Q03181 whole entry, looked up): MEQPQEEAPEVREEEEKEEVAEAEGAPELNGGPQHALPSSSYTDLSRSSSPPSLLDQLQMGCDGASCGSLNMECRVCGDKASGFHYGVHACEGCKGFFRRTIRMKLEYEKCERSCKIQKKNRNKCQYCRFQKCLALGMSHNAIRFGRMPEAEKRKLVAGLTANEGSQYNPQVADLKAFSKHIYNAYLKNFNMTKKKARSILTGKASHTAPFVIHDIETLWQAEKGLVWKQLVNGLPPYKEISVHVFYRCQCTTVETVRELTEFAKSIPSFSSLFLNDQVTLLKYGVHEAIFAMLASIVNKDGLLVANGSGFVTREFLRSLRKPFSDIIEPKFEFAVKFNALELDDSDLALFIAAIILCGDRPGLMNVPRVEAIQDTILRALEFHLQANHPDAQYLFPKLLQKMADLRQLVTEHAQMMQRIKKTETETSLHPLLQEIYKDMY

| SMILES | outcome | activation |
| --- | --- | --- |
| S=P(N1CC1)(N1CC1)N1CC1 | inactive |  |
| Oc1ccc(-c2ccccc2)c(Cl)c1 | inactive |  |
| C[C@@H]1CC[C@H]2C(C)(C)[C@H]3C[C@@]12CC[C@@]3(C)O | inactive |  |
| Cc1cc(Nc2ccc(O)cc2)ccc1N | inactive |  |
| C1CC(COCC2CO2)CCC1COCC1CO1 (stereo not given) | inactive |  |
| CCCCN(CCCC)CCC(O)c1cc2c(Cl)cc(Cl)cc2c2cc(C(F)(F)F)ccc12 (stereo not given) | inactive |  |
| Nc1ncnc2c1ncn2[C@@H]1O[C@H](COP(=O)(O)O)[C@@H](O)[C@H]1O | inactive |  |
| C[C@]12CC[C@H]3C(=CCc4cc(O)ccc43)[C@@H]1CCC2=O | inactive |  |
| CCCCCCCC/C=C/CCCOC(C)=O | inactive |  |
| CCC1(c2cnc[nH]2)Cc2ccccc2C1 | inactive |  |
| Cc1cccc(Br)c1 | inactive |  |
| CC(C)c1ccc(O)c(C(C)C)c1 | inactive |  |
| CC(C)=C1CC[C@@H](C)CC1=O | inactive |  |
| CCCCCCCCCCCCCOP(=O)(O)O | inactive |  |
| N[C@@H](CSSC[C@H](N)C(=O)O)C(=O)O |  | -7.58% [at 0.55 µM] (inactive) |
| CCC(C)(C)c1cc(O)c(C(C)(C)CC)cc1O | inactive |  |
| CCCCCCCCCCCC(=O)N(CC)CC | inactive |  |
| O=C1OC(=O)c2cccc3cccc1c23 | inactive |  |
| C(=C/c1ccccc1)/c1ccccc1 | inactive |  |
| CCOC(=O)[C@@](C)(N)Cc1ccc(O)c(O)c1 | inactive |  |

| SMILES | outcome | activation |
| --- | --- | --- |
| O=S(=O)(O)CCCN1CCOCC1 | inactive |  |
| C=CC(=O)OCC(O)COc1ccccc1 (stereo not given) | inactive |  |
| COc1cccc(CCc2ccccc2OCC(CN(C)C)OC(=O)CCC(=O)O)c1 (stereo not given) | inactive |  |
| NCCCCCCNCCCCCCN | inactive |  |
| Cc1occc1SSc1ccoc1C | inactive |  |
| CC(=O)Oc1ccc(C2(c3ccc(OC(C)=O)cc3)C(=O)Nc3ccccc32)cc1 | inactive |  |
| NC(=O)C(=O)N/N=C/c1ccc([N+](=O)[O-])o1 | inactive |  |
| Nc1cc(Cl)c([N+](=O)[O-])cc1O | inactive |  |
| C=CC(C)(CCC=C(C)C)OC(=O)/C=C/c1ccccc1 (stereo not given) | inactive |  |
| C/C=C/C=N/NC(=O)c1ccncc1 | inactive |  |
| c1cc(OCC2CO2)cc(OCC2CO2)c1 (stereo not given) | inactive |  |
| c1cc2c3c(c1)ccc1cccc(c13)C2 | inactive |  |
| Brc1ccccc1-c1ccccc1 | inactive |  |
| Cc1c(C(=O)O)cccc1[N+](=O)[O-] | inactive |  |
| C=C[C@](C)(O)CC[C@@H]1[C@@]2(C)CCCC(C)(C)[C@@H]2CC[C@@]1(C)O | inactive |  |
| CC1CCCCN1CCCOC(=O)c1ccc(OC2CCCCC2)cc1 (stereo not given) | inactive |  |
| O=C(O)CC(=O)O | inactive |  |
| Cc1nc(Nc2ncc(C(=O)Nc3c(C)cccc3Cl)s2)cc(N2CCN(CCO)CC2)n1 | inactive |  |
| C[Si](C)(C)Cl | inactive |  |
| CCCCCCCC/C=C\CCCCCCCC(=O)OCCOC(=O)CCCCCCC/C=C\CCCCCCCC | inactive |  |
